Experimental data published in publication PMC10726135, “HNF4α isoforms regulate the circadian balance between carbohydrate and lipid metabolism in the liver”.
The full ranking holds about 18,000 sequences; the median of “log2 normalized intensity” is about 0.36, and the highest 2% start at about 7.3. The list comes from a sample in which the highest values are over-represented; it also holds similar and randomly drawn sequences.

These sequences were tested against T1, HNF4alpha8 (COS-7 nuclear extract) (Homo sapiens, UniProt P41235-5 1-452) (assay: protein-binding microarray; COS-7 nuclear extract on double-stranded Agilent 4x180k PBM; binding buffer, salt, pH and temperature not given in the material; high values mean tight binding). Details: chain copies: 2; label: 3' end of strand 1 on the slide; dsDNA, one strand shown.
T1 sequence: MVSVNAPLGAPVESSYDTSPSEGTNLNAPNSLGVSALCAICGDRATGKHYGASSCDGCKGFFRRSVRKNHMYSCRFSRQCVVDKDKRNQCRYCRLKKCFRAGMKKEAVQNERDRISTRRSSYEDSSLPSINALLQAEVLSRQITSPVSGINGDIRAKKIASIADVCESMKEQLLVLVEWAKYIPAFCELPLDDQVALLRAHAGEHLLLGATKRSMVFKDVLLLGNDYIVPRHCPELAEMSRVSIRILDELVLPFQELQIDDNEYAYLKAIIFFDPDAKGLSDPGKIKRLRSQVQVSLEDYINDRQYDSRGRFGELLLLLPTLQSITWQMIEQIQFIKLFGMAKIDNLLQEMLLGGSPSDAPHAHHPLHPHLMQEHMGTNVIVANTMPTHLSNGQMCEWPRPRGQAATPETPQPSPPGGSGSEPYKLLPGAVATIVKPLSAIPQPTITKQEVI
Outline: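 COS-7 cells were transiently transfected by CaPO4 with an expression vector for a human HNF4α isoform, and nuclear extracts were prepared from them. The extracts were applied to a custom Agilent SurePrint G3 4x180k array of double-stranded ~60-nt oligonucleotides, with ~44,000 test sequences spotted in quadruplicate. An Agilent G2565CA scanner imaged bound HNF4α at 2-µm resolution. Binding signal is the background-corrected, normalized gProcessedSignal from Agilent software.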

Sequence | binding signal [log2 normalized intensity]
TGGCTAAGACAGGGGCTATTTCTGACCTTTGCCTAGGGAGATTAGAGTATCGGTCGA | 7.32
TTGATATTTATCAAGATGAACTTTGACCCAGCCTAGGGAGATTAGAGTATCGGTCGA | 11.2
TTACCATATTTACTTATGGTTTGACCCTGCGCCTAGGGAGATTAGAGTATCGGTCGA | 5.23
TCAGGGGTCAATGTGCACATTCGAAGTTTTGCCTAGGGAGATTAGAGTATCGGTCGA | 4.86
GTCAGTCTTTGTTCTAGTAAGGCCTTCAAAGCCTAGGGAGATTAGAGTATCGGTCGA | 0.595
CTTGGGGGAGGAGGGCAACCTTTGAACTGGGCCTAGGGAGATTAGAGTATCGGTCGA | 6.02
GATGTTTAGCTATCAGTGTTGACCTCTGGAGCCTAGGGAGATTAGAGTATCGGTCGA | 6.06
AGCTGACCCCAAAACCCCCAAAGGTGAGTAGCCTAGGGAGATTAGAGTATCGGTCGA | 4.29
ATTTTGGACTTTGTGCAAATGGAAAATTGTGCCTAGGGAGATTAGAGTATCGGTCGA | 3.52
CTGTTTGACCAAAGCTACTCATCATGAACTGCCTAGGGAGATTAGAGTATCGGTCGA | 0.948
CCAGTGAGACCCATTTTGGACTTTGACCTCGCCTAGGGAGATTAGAGTATCGGTCGA | 11.8
CTTATAAATCTTCAACTGGAGGATAAAGTTGCCTAGGGAGATTAGAGTATCGGTCGA | 1.09
TTTATTAGGGGTCAGCAAAGAACTCCCCAGGCCTAGGGAGATTAGAGTATCGGTCGA | 2.41
CATTCTCTAATCAGGTCGCTGCCTGCCCCTGCCTAGGGAGATTAGAGTATCGGTCGA | 3.39
TTAGGGGTTAGGGTTAGGGTTAGGGTTACGGCCTAGGGAGATTAGAGTATCGGTCGA | 1.17
TTCGGTGCTGACCTTTGTTCACATTTGTGCGCCTAGGGAGATTAGAGTATCGGTCGA | 5.96
GGGGAGGGCAGGGTCAGAACCTGCCCATGAGCCTAGGGAGATTAGAGTATCGGTCGA | 0.0112
CACCTGTGTCAACATGGACTTTGTTGTTTGGCCTAGGGAGATTAGAGTATCGGTCGA | 4.99
ATAATTCAGTTTCATTGCACTTTGCCCTCTGCCTAGGGAGATTAGAGTATCGGTCGA | 9.39
GGTCAAAGGTCAGTTTCTTTAAGACAAGTGGCCTAGGGAGATTAGAGTATCGGTCGA | 5.86
ATCCTGCCTCCATTAATTAACCTTTGAGCTGCCTAGGGAGATTAGAGTATCGGTCGA | 6.76
GACCTCTGCCCTTCCACCCACTTTATCTTCGCCTAGGGAGATTAGAGTATCGGTCGA | 3.59

Sequence | binding signal [log2 normalized intensity]
ACTTCTGTCTCCAGAAATCAACCTTTGATCGCCTAGGGAGATTAGAGTATCGGTCGA | 8.8
TCTTCCTAGGCAATCCCATGACCTTTGTACGCCTAGGGAGATTAGAGTATCGGTCGA | 9.08
AGTCCAAAGGTCAGCCGGGGAAGGTGCAGGGCCTAGGGAGATTAGAGTATCGGTCGA | 5.55
TCACCAGGATGGGCCATGACCTTTACCCCCGCCTAGGGAGATTAGAGTATCGGTCGA | 10
GGGCAGGGTCAGAACCTGCCCATGACCTTTGCCTAGGGAGATTAGAGTATCGGTCGA | 6.45
AGCAATTCAAATTCTTTGCCATGACCTTTGGCCTAGGGAGATTAGAGTATCGGTCGA | 6.24
CCTAAGCCTTATTATCTGCTTTTATGACCTGCCTAGGGAGATTAGAGTATCGGTCGA | 3.51
ATCTCATCCTGTGACCAAGAATGTCTAACCGCCTAGGGAGATTAGAGTATCGGTCGA | -0.428
AGGTGTAACCTGCTCTCTCATGCCCTTTGCGCCTAGGGAGATTAGAGTATCGGTCGA | 4.81
AGTTTTGCAACATACTGAAAAAGGGTTGTGGCCTAGGGAGATTAGAGTATCGGTCGA | 1.23
AGTGGTTTAAAAACTTATCTTGTGACCTTTGCCTAGGGAGATTAGAGTATCGGTCGA | 7.47
CCTGCCTCTCCTCTGAGCTTCATCCTGACCGCCTAGGGAGATTAGAGTATCGGTCGA | 1.7
CTGGCAGCACCTGAAGAATTTGGACTTTGCGCCTAGGGAGATTAGAGTATCGGTCGA | 8.33
AAGACCCAAGGCGTATGAAGCTTTGACCCTGCCTAGGGAGATTAGAGTATCGGTCGA | 5.29
GATGTTCTACACTGCTTACCCTGCAGTGTGGCCTAGGGAGATTAGAGTATCGGTCGA | -0.757
ATGAACTTTGACCCACCTACATTGATATTCGCCTAGGGAGATTAGAGTATCGGTCGA | 5.5
AAGATTTATCAGGTCTTTCTTTCAGAACAGGCCTAGGGAGATTAGAGTATCGGTCGA | 0.553
TCCTTCTTGCTTAGGATAGGGTCAGTCTTTGCCTAGGGAGATTAGAGTATCGGTCGA | 2.48
ATCTCAGCTCACTGTAACCTTTGCCCCCCTGCCTAGGGAGATTAGAGTATCGGTCGA | 9.22
TGCGTGTTATCTATGGAACATGGACTTTGAGCCTAGGGAGATTAGAGTATCGGTCGA | 9.28
AGAGGAAGATCTTTTTGATGACTTTGTAGGGCCTAGGGAGATTAGAGTATCGGTCGA | 0.915
GTCCTTCCCAAGTCCTGCATGTGTTCACACGCCTAGGGAGATTAGAGTATCGGTCGA | 1.21

Sequence | binding signal [log2 normalized intensity]
CCATCCTACAGGGTATGAATTTAACCTTTGGCCTAGGGAGATTAGAGTATCGGTCGA | 4.92
TTCCTTATCTGGAATTCCTCCTCCTGTTTGGCCTAGGGAGATTAGAGTATCGGTCGA | 0.85
CCGTTAGCCAATATTTGCAAGGCTGTTGGCGCCTAGGGAGATTAGAGTATCGGTCGA | -0.823
TCTTTCAGTGTTGACCTTTGAACATTTCTTGCCTAGGGAGATTAGAGTATCGGTCGA | 8.97
GCTCAGCTGGTTGCCCCTTTGACCCTCGGGGCCTAGGGAGATTAGAGTATCGGTCGA | 7.06
CTGCCTTTCCCAGATGGATTGATAGACTTAGCCTAGGGAGATTAGAGTATCGGTCGA | 0.78
GCCACCCTCTGGCCACCAGTTATTCATGTCGCCTAGGGAGATTAGAGTATCGGTCGA | 0.887
GCTAGACTTGGACCAGCTTTTGGAAGGACTGCCTAGGGAGATTAGAGTATCGGTCGA | 0.0118
CTGGTGTAGTGGGGAGGGCATGGACTTTGGGCCTAGGGAGATTAGAGTATCGGTCGA | 6.38
ACAGCACTGACCTTTGAGAGTCAACACTGAGCCTAGGGAGATTAGAGTATCGGTCGA | 3.53
TGGCTGGGCCCTGACCTCAAGTGACCTTTGGCCTAGGGAGATTAGAGTATCGGTCGA | 7.77
AAGCTCTGGAGTCCAAAGGTCAGCAAGCCTGCCTAGGGAGATTAGAGTATCGGTCGA | 8.14
AACCTTTGCCCCAGCTGTCACCCAGCCAGAGCCTAGGGAGATTAGAGTATCGGTCGA | 4.16
CTGCTGCCCAAAGGTCACCTCTTCAGATAGGCCTAGGGAGATTAGAGTATCGGTCGA | 3.89
AAATGTAATCAGCAAGTTTTATATGAAAACGCCTAGGGAGATTAGAGTATCGGTCGA | 0.415
AGCAGCATAAAGGACTTTCAACCCTGTGATGCCTAGGGAGATTAGAGTATCGGTCGA | 3.89
TGCACTTTACGTAAGATAAGGTGAACATACGCCTAGGGAGATTAGAGTATCGGTCGA | 1.09
CTAGGCAATCCCATGACCTTTGTACTAATGGCCTAGGGAGATTAGAGTATCGGTCGA | 8.3
CCCTGCCTGACCTGCCCTTTGTCCCTCCTGGCCTAGGGAGATTAGAGTATCGGTCGA | 5.06
AGTGTTTCAAAGGAGTGTCTTTCTCCTTGAGCCTAGGGAGATTAGAGTATCGGTCGA | 1.38
CAATAAGGACTTTGGACCGTCTTGTGGATCGCCTAGGGAGATTAGAGTATCGGTCGA | 6.72
CCTCGAGGCAACCTTTGACCTGGTACTATGGCCTAGGGAGATTAGAGTATCGGTCGA | 6.8

Sequence | binding signal [log2 normalized intensity]
GACCATGTGATGTGAAGAGTGTGGACTTTCGCCTAGGGAGATTAGAGTATCGGTCGA | 4.87
GCCTCCATTAATTAACCTTTGAGCTGGGTGGCCTAGGGAGATTAGAGTATCGGTCGA | 5.22
AGTCTGCTCAAGTCTTTTAGAATGTGGATGGCCTAGGGAGATTAGAGTATCGGTCGA | 1.71
CTCCCAAATCTTCTTTAAGCTATGTGGTGGGCCTAGGGAGATTAGAGTATCGGTCGA | 0.933
CAAATAAACCTTTGACCAATTGACCCTATCGCCTAGGGAGATTAGAGTATCGGTCGA | 4.69
TAAAATGGACTTTGTGGGCCAAAAGCAGCCGCCTAGGGAGATTAGAGTATCGGTCGA | 2.65
TGCCTTTGATCAGGGACCTTTGTTCCTTTAGCCTAGGGAGATTAGAGTATCGGTCGA | 5
AGTTATATCTTACCTCCTTCTCCCCCATGCGCCTAGGGAGATTAGAGTATCGGTCGA | 4.73
GTTAAGTGAGTGGACTTTGGTCCTGGTCAGGCCTAGGGAGATTAGAGTATCGGTCGA | 7.53
ATCTGTATCAGCCTGTGACAAAGTCCATCTGCCTAGGGAGATTAGAGTATCGGTCGA | 5.65
AGTGTGGGGTGACTGACTTAACCCTTGCCTGCCTAGGGAGATTAGAGTATCGGTCGA | 2.27
ACCATTAACCCTACAGTCCTGCCACATCCCGCCTAGGGAGATTAGAGTATCGGTCGA | -0.385
CACAGCTGGACTTTGGCTGCAAAATTTGAAGCCTAGGGAGATTAGAGTATCGGTCGA | 3.88
GAGACTTTGGACTTTGGACTTGGGACTTTCGCCTAGGGAGATTAGAGTATCGGTCGA | 9.81
AAAGTTTCCTCTCCTGCCCTACTCCCTTAAGCCTAGGGAGATTAGAGTATCGGTCGA | 2.63
GAAAATATTTCTCTGAACTTTGACCTATAGGCCTAGGGAGATTAGAGTATCGGTCGA | 9.31
CGTGGGCATGCCTCCCAGAGCATTGTTTATGCCTAGGGAGATTAGAGTATCGGTCGA | -0.764
CAAGAATGCAAAGCCCTGGCTGACCTTTAGGCCTAGGGAGATTAGAGTATCGGTCGA | 5.88
TTCCTGAAGATCGCAGACTTTGGACTCTGCGCCTAGGGAGATTAGAGTATCGGTCGA | 8.57
TTCAAAGGACAGACTTTGGACCTGGCCCTCGCCTAGGGAGATTAGAGTATCGGTCGA | 6.56
ACAGAAGAAGGAAAAGGCCTGACCTTTGCCGCCTAGGGAGATTAGAGTATCGGTCGA | 5.58
